Source: PubChem BioAssay
In the library only some 1.7% were active in any assay of this set; here they are far more common.
aDG glyco act – activators of alpha-DG glycosylation, primary screen, uHTS, Pro5-aDG cells, AlphaScreen. AID 624168, 2012. alpha-DG glycosylation AlphaScreen (IIH6); 0% Pro5, 100% B10-LARGE cell signal. 360,000 tested, 0.22% active. activation, % at 10 µM;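 active means activation of at least 8% versus controls, or a plate z-score of at least 8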;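 further: Pro5 are CHO cells carrying HIG-tagged alpha-DG that lacks glycosylation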
Cardio protect – cardioprotection against H2O2-induced cell death, primary screen, uHTS, H9c2 cells, ATPLite luminescence. AID 588492, 2011. 360,000 tested, 0.63% active. protection from H2O2 cell death, % at 20 µM. H9c2 cardiomyocytes, H2O2 injury protection, 2 h;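 active means compounds giving at least 50% protection of heart cells from peroxide-induced death in the single-dose screen, raw or plate-pattern-corrected value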
N-glyco inh – increase of ERlucT glycosylation luciferase signal, primary screen, N-linked glycosylation inhibitor project, D54 ERlucT cells, luminescence, set 2; reporter increase, % at 12.5 µM; 360,000 tested, 0.23% active; D54 ERlucT glycosylation luciferase reporter, 24 h; percent of 100 nM tunicamycin response;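 active means mean luciferase reporter signal, scaled so untreated is 0 and the glycosylation-blocking control 100, at or above a set limit in every replicate; inconclusive means mean reaches the limit but not every replicate does; inactive means mean below the limit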;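 further: luciferase carries N-glycosylation sites so blocking glycosylation raises the light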
Vif imaging – HIV Vif self-association inhibitors, primary screen, imaging, HEK293T, single point | HEK293T cells, Vif self-association by quenched fluorescence, 24 h | inhibition, % at 7.49 µM | 340,000 tested, 0.35% active; in the data active means inhibition above about 50%, passing the limit was not always enough; inconclusive means no clear call, values can overlap the other calls; inactive means below about 31%
ARNT TACC3 PPI – disruptors of ARNT/TACC3 protein interaction, primary screen, biochemical, AlphaScreen, single concentration; AlphaScreen His-ARNT PAS-B/GST-TACC3 binding, luminescence; TACC3 fragment carries E629A point mutation; inhibition, % at 9.99 µM; AID 623870, 2012; 390,000 tested, 0.66% active;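 active means mean inhibition of replicates at least 50% and at least half of replicates each reaching 50%; inconclusive means half or more replicates reach 50% but mean below 50%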
Of the large screens only hits and unclear results are named; the others gave an inactive call; ! = a repeat was not active.

C[C@H]1CN([C@@H](C)CO)S(=O)(=O)c2ccc(-c3cccc(C(=O)N(C)C)c3)cc2O[C@@H]1CN(C)C(=O)Nc1ccc(F)cc1	none (no result: aDG glyco act, Cardio protect, N-glyco inh, Vif imaging)
COc1cc2c(cc1OC)C(c1ccccc1)N(C(=O)c1ccco1)CC2 (stereo not given)	N-glyco inh 34
COc1nc(=O)n(C2C=CC(=O)O2)cc1F (stereo not given)	N-glyco inh 33.5 (no result: ARNT TACC3 PPI)
CCCCNc1ccc(C(CC(N)=O)NC(=O)Cc2ccc(Br)cc2)cc1[N+](=O)[O-] (stereo not given)	N-glyco inh inconclusive (no result: Vif imaging)
COc1ccc2c(c1)C(=O)[C@@H](O)[C@H](c1ccc(OC)c(Br)c1)O2	Cardio protect 52
COc1ccc(S(=O)(=O)N(C)C[C@@H]2Oc3ccc(NC(=O)C4CC4)cc3CC(=O)N([C@H](C)CO)C[C@@H]2C)cc1	none (no result: aDG glyco act, Cardio protect, N-glyco inh, Vif imaging)
COCC(=O)N1[C@H](CN(C)C(=O)c2ccccc2)[C@@H](c2ccccc2)[C@@H]1CO	none (no result: aDG glyco act, Cardio protect, N-glyco inh, Vif imaging)
O=C1c2ccccc2C(=O)c2c(NCCCN(CCO)CCO)cccc21	N-glyco inh 116 (no result: ARNT TACC3 PPI)
COc1ccc(/C=N/NC(=O)c2cnccn2)c(OC)c1OC	none
C[C@H](CO)N1C[C@H](C)[C@@H](CN(C)C(=O)Nc2ccc3c(c2)OCO3)Oc2c(NC(=O)Nc3ccc(C(F)(F)F)cc3)cccc2C1=O	Cardio protect 86
N#C[C@@H]1[C@@H](c2ccccc2)[C@@H](CO)N1C(=O)C1CCCC1	none (no result: aDG glyco act, Cardio protect, N-glyco inh, Vif imaging)
CC(=O)Nc1ccc(Nc2nc(-c3sc(NC(C)=O)nc3C)cs2)cc1	Cardio protect 57
Cc1ccc2nc3sc(C(=O)NCc4ccco4)c(N)c3cc2c1	none (no result: Vif imaging)
C[C@@H]1CN([C@@H](C)CO)C(=O)c2cc(-c3cncnc3)cnc2O[C@H]1CN(C)C(=O)c1ccccc1F	none (no result: aDG glyco act, Cardio protect, N-glyco inh, Vif imaging)
O=C(Nc1ccc2c(c1)[C@H]1C[C@H](CC(=O)N3CCCCC3)O[C@H](CO)[C@H]1O2)c1cccnc1	none (no result: aDG glyco act, Cardio protect, N-glyco inh, Vif imaging)
C[C@@H]1CN([C@H](C)CO)C(=O)c2cc(NC(=O)C3CCCCC3)ccc2O[C@@H](C)CCCCO[C@H]1CN(C)C(=O)Nc1ccc(F)cc1	none (no result: aDG glyco act, Cardio protect, N-glyco inh, Vif imaging)
COc1ccc(-c2nnc(NC(=O)c3ccc(S(=O)(=O)N4CCCc5ccccc54)cc3)o2)cc1	Cardio protect 62.9
C[C@@H]1CN([C@H](C)CO)C(=O)c2cccc(NS(=O)(=O)c3ccc(Cl)cc3)c2O[C@H]1CN(C)CC1CC1	none (no result: aDG glyco act, Cardio protect, N-glyco inh, Vif imaging)
COc1cc(-c2cc(NC(C)=O)c3ncc(-c4ccc(C(C)=O)cc4)n3c2)cc(OC)c1OC	Cardio protect 61 (no result: ARNT TACC3 PPI)
Oc1ccc(N=Nc2cccc(C(F)(F)F)c2)cc1C=Nc1ccc(N2CCOCC2)cc1	Cardio protect 75.7
CC(C)C(NC(=O)c1ccccc1NC(=O)C(C)(C)C)C(=O)N1CCOCC1 (stereo not given)	Vif imaging 69
O=C(NN1C(=O)/C(=C\c2cccnc2)SC1=S)C(c1ccccc1)c1ccccc1	Cardio protect 60.3
Cc1ccccc1SCC(=O)Nc1ccc(N2CCOCC2)cc1	none
Cc1c(C)c2c(OCC(=O)N3CCC(C(=O)O)CC3)cc3c(c2oc1=O)CCC(C)(C)O3	ARNT TACC3 PPI 45.1
Cc1cc(C)cc(NC(=O)Nc2ccc3c(c2)N(C)C(=O)CS3)c1	none
O=C(NCCCN1CCOCC1)C(=O)N/N=C/c1ccccc1O	ARNT TACC3 PPI 69
CC1CCCCN1S(=O)(=O)c1ccc(C(=O)Nc2nnc(C3CC3)o2)cc1 (stereo not given)	ARNT TACC3 PPI 46.3
CN1C(=O)c2cc(NC(=O)C3CC3)ccc2OC[C@H]2O[C@H](CC(=O)NCCc3ccncc3)CC[C@@H]21	none (no result: aDG glyco act, Cardio protect, N-glyco inh, Vif imaging)
COc1ccc(CNC(=O)/C=C/c2ccc(S(=O)(=O)N3CCOCC3)cc2)cc1	none
COCCN1CCN(c2c3c(nc4cc(-c5cccc(F)c5)nn24)CCC3)CC1	Cardio protect 86
C=CCn1c(CNc2ccccc2)nnc1SCC(=O)N/N=C/c1ccccc1O	Cardio protect 63, ARNT TACC3 PPI active
O=C(C[C@@H]1C=C[C@H](NC(=O)Cc2ccccn2)[C@@H](CO)O1)NCCc1ccncc1	ARNT TACC3 PPI 47 (no result: aDG glyco act, Cardio protect, N-glyco inh, Vif imaging)
CC(=O)c1ccc(-c2cnc3c(NC=O)cc(-c4ccc(N5CCN(C)CC5)cc4)cn23)cc1	none (no result: ARNT TACC3 PPI)
NC(=S)NNc1cccc2cccnc12	ARNT TACC3 PPI 65
O=C(C[C@@H]1CC[C@H]2[C@@H](COC[C@@H](O)CN2Cc2ccc3c(c2)OCO3)O1)Nc1ccccc1	none (no result: aDG glyco act, Cardio protect, N-glyco inh, Vif imaging)
CC1=C(/C=C/C(C)=C/C=C/C(C)=C/C(=O)Nc2ccc(O)cc2)C(C)(C)CCC1	Vif imaging 50.3!
Cc1noc(C)c1NC(=O)Nc1ccc2c(c1)C(=O)N([C@@H](C)CO)C[C@H](C)[C@@H](CN(C)C)OCCCC[C@@H](C)O2	none (no result: aDG glyco act, Cardio protect, N-glyco inh, Vif imaging)
COc1ccc(-c2cc(C(F)(F)F)n3nc(C(=O)NCc4ccco4)c(Cl)c3n2)cc1	Vif imaging 157.0
CCOC(=O)c1cnc2c(ccc3ccccc32)c1NCCCN(C)C	N-glyco inh 98
COc1ccc(NC(=O)Nc2ccc3c(c2)C(=O)N([C@@H](C)CO)C[C@H](C)[C@@H](CN(C)C(=O)C2CCCCC2)OCCCC[C@@H](C)O3)cc1	none (no result: aDG glyco act, Cardio protect, N-glyco inh, Vif imaging)
Cc1ccc(S(=O)(=O)N(C)C[C@H]2OCCCC[C@H](C)Oc3ccc(NC(=O)C4CCCCC4)cc3C(=O)N([C@H](C)CO)C[C@H]2C)cc1	none (no result: aDG glyco act, Cardio protect, N-glyco inh, Vif imaging)
Cc1[nH]n(-c2ccccc2)c(=O)c1/C=N/Nc1nncc(-c2ccccc2)n1	ARNT TACC3 PPI 66
Oc1ccccc1/C=N/Nc1nccnc1Cl	ARNT TACC3 PPI 67
Cc1csc(NC(=O)CSc2nsc(SCC(=O)Nc3nc(C)cs3)c2C#N)n1	none
COc1ccc(CC(=O)NNC(=O)c2ccccn2)cc1	ARNT TACC3 PPI 48
COc1cnc(-c2ccccn2)nc1N(C)C	ARNT TACC3 PPI 74.1
Cc1ccccc1S(=O)(=O)N1C[C@H](O)COC[C@H]2O[C@@H](CC(=O)O)CC[C@@H]21	none (no result: aDG glyco act, Cardio protect, N-glyco inh, Vif imaging)
Cc1cc(C(=O)N/N=C/c2c(C)n(C)c3ccccc23)n[nH]1	none
CCC(CC)Nc1ccc(C(CC(N)=O)NC(=O)Cc2ccc(Br)cc2)cc1[N+](=O)[O-] (stereo not given)	N-glyco inh 49.8 (no result: Vif imaging)
COc1cc2c(cc1OC)C(c1cccs1)N(C(=O)c1cccc(S(=O)(=O)N(C)C)c1)CC2 (stereo not given)	N-glyco inh 32
CC(OC(=O)c1cc2c(ccc3ccccc32)oc1=O)c1nc2ccccc2s1 (stereo not given)	Cardio protect 68.8
CC(C)C#Cc1ccc2c(c1)O[C@@H](CN(C)Cc1cncnc1)[C@H](C)CN([C@H](C)CO)S2(=O)=O	none (no result: aDG glyco act, Cardio protect, N-glyco inh, Vif imaging)
OC1CCCN(c2c3c(nc4cc(-c5cccc(F)c5)nn24)CCCC3)C1 (stereo not given)	none
O=C(N/N=C/c1ccc2c(c1)OCO2)c1cccc(NC(=O)c2ccccc2Cl)c1	none
